Where a name gives a salt, the structure may show the parent alone. Values without a mark were called inactive. No stated cut-off is given here; in the data, active = 2 or more and inactive = the rest.
Test system: S. cerevisiae BY4741 (wild-type), vegetative growth in YPD
Assay: growth sensitivity score (doubling time z-score vs DMSO controls); higher = slower growth, strongly negative scores also mark growth inhibition (complete suppression), active = hit call of the paper
Method in brief: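 Yeast (Saccharomyces cerevisiae BY4741 and AD1-9) was grown in rich medium in microtiter plates from a starting OD600 of 0.065, with optical density read every 15 min over 24 hours. The growth sensitivity score was the difference between compound and solvent-only means, divided by the solvent-only standard deviation. Every experiment had eight solvent-only wells.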

Compound	growth sensitivity score
COC(=O)CCc1ccc(OCC(O)CNC(C)C)cc1 (centres undefined) [Esmolol hydrochloride] (stock concentration (mM, diluted 1:100): 9)	-0.5
Nc1nc2ccc(Cl)cc2c2nc(-c3ccco3)nn12 (stock concentration (mM, diluted 1:100): 10)	5.26 (active)
CCC1=C(C)CN(C(=O)NCCc2ccc(S(=O)(=O)NC(=O)N[C@H]3CC[C@H](C)CC3)cc2)C1=O [Glimepiride] (stock concentration (mM, diluted 1:100): 7.7)	-0.03
CC(C(=O)O)c1ccc(-c2ccccc2)c(F)c1 (centres undefined) [Flurbiprofen] (stock concentration (mM, diluted 1:100): 11.4)	0.01
COc1cc(OC)c(C(=O)CCCN2CCCC2)c(OC)c1 [Buflomedil hydrochloride] (stock concentration (mM, diluted 1:100): 8.9)	2.01 (active)
Oc1ccc(C2CNCCc3c2cc(O)c(O)c3Cl)cc1 (centres undefined) [Fenoldopam mesylate] (stock concentration (mM, diluted 1:100): 7.7)	-0.74
C=CC1=C(C(=O)O)N2C(=O)[C@@H](NC(=O)/C(=N\OCC(=O)O)c3csc(N)n3)[C@H]2SC1 [Cefixime trihydrate] (stock concentration (mM, diluted 1:100): 10)	-0.62
O=C(O)/C=C/c1ccc(Cn2ccnc2)cc1 [Ozagrel hydrochloride] (stock concentration (mM, diluted 1:100): 8.6)	2.72 (active)
O=C1CCc2ccc(OCCCCN3CCN(c4cccc(Cl)c4Cl)CC3)cc2N1 [Aripiprazole] (stock concentration (mM, diluted 1:100): 10)	117 (active)

From the supplement of paper PMC3414501
